Laboratory results: PubChem BioAssay (Tox21)
Records with an inconclusive call do not appear. Where a call stands in place of a potency, no number is given. Values without a mark were called inactive. Activity calls are given as the source filed them. The call rests on the fitted dose curve; in most records, active means well fitted activation curve with a large enough effect in the repeat runs; inconclusive means weak or mixed curves; inactive means flat fitted curve, though single readings scatter.

Experiment: A CellTox Green Cytotoxicity Assay to monitor cytotoxicity in HEK293 cells - 40 hour (AID 1224871); further: nearly all actives have a fitted effect of over 45% in size
Details: CellTox Green fluorescence; series mostly up to 76.8 µM
From the text: National Center for Advancing Translational Sciences [NCATS]
NIH Chemical Genomics Center [NCGC]
U.S. Environmental Protection Agency [EPA]
National Institutes of Environmental Health Sciences [NIEHS]
National Toxicology Program [NTP]
Cell-based models are critical for drug discovery. Determining the natural cytotoxic effects resulting from test compounds is an essential research activity. A CellTox Green Cytotoxicity Assay to monitor cytotoxicity in real time of continues cell culture during 40 hours of the compound treatment was used to screen Tox21 10K library compounds in Hek293 cells. CellTox Green Cytotoxicity Assay is a nonlytic, homogeneous, biofluorescent method to measure cytotoxicity in cell culture after experimental manipulation. The assay system uses a proprietary asymmetric cyanine dye that is excluded from viable cells but preferentially stains the dead cell's DNA. […] Viable cells produce no appreciable increases in fluorescence. Therefore, the fluorescence signal produced by the binding interaction with dead cell DNA is proportional to cytotoxicity.
The mixture of Hek293 cell suspension and reagents were dispensed at 600cells/6 ul/well in 1536-well tissue culture treated black solid bottom plates using a Multidrop dispenser. After the assay plates were incubated at a 37 C/5% CO2 incubator for 5 hours, 23 nL of compounds dissolved in DMSO, positive and negative controls was transferred to the assay plate by a pintool work station. The plates were incubated at 37 C for 40 hours. The fluorescence intensity were measured at 0h, 8h, 16h, 24h, 32h and 40h time points using ViewLux plate reader during compound treatment.
With `C[C@@H]1CCC[C@H](C)N1CCCC(O)(c1ccccc1)c1ccccn1` (stereo not given in full) the Potency was “inactive”. In the case of `CC(=O)Nc1ccc(S(=O)(=O)Nc2cc(C)on2)cc1`, the Potency is reported as “inactive”. In the case of `CC(=O)Nc1ccc(OCCOCCOc2ccc(NC(C)=O)cc2)cc1`, the Potency is reported as “inactive”. In the case of `CN1CCN(C(=O)C2CCCCC2)CC1`, the Potency is reported as “inactive”. With `Cc1cc(O)c(Cl)cc1C` the Potency was “inactive”. In the case of `CCCCCCCCCCCC(C)=O`, the Potency is reported as “inactive”. In the case of `CC(C)(C)C(=O)NCCCC(=O)O`, the Potency is reported as “inactive”. In the case of `CCCC(=O)CC`, the Potency is reported as “inactive”. For `CCc1ccc(CC)cc1`, the Potency was “inactive”. In the case of `COCCCOc1cc(C[C@@H](C[C@H](N)[C@@H](O)C[C@H](C(=O)NCC(C)(C)C(N)=O)C(C)C)C(C)C)ccc1OC`, the Potency is reported as “inactive”. For `CC(C)C(C)C`, the Potency was “inactive”. With `O=P(O)(O)C(O)(Cc1cccnc1)P(=O)(O)O` the Potency was “inactive”. With `Cc1ccc2ccccc2n1` the Potency was “inactive”. For `Cc1cc(C)c(C)c(C)c1`, the Potency was “inactive”. With `CCN1CCN(C(=O)N[C@@H](C(=O)N[C@@H]2C(=O)N3C(C(=O)O)=C(CSc4nnnn4C)CS[C@H]23)c2ccc(O)cc2)C(=O)C1=O` the Potency was “inactive”. With `O=C(O)CCC(=O)Nc1ccc(S(=O)(=O)Nc2nccs2)cc1` the Potency was “inactive”. With `COc1cc2nc(N3CCN(C(=O)C4CCCO4)CC3)nc(N)c2cc1OC` (stereo not given) the Potency was “inactive”. With `C=C(C)C(=O)OCCOC1CC2CC1C1C=CCC21` (stereo not given) the Potency was “inactive”. In the case of `CC(C)OC(=O)C(C(=O)OC(C)C)=C1SC=CS1`, the Potency is reported as “inactive”. With `CCCCCCCOC(C)=O` the Potency was “inactive”. With `C=COCCCCO` the Potency was “inactive”. With `Cc1cccc(N)n1` the Potency was “inactive”. In the case of `CC(C)C(=O)Nc1cccc(C2CN3CCSC3=N2)c1` (stereo not given), the Potency is reported as “inactive”. In the case of `CC(C)(O)CCCC1=CCC(C=O)CC1` (stereo not given), the Potency is reported as “inactive”. With `CC(CC(=O)Cl)CC(C)(C)C` (stereo not given) the Potency was “inactive”. With `Cc1ccc(S(=O)(=O)NC(=O)NN2CC3CCCC3C2)cc1` (stereo not given) the Potency was “inactive”. With `CCOC(=O)[C@H](CCc1ccccc1)N[C@H]1CS[C@H](c2cccs2)CN(CC(=O)O)C1=O` the Potency was “inactive”. In the case of `C[C@@H]1CC[C@@]2(OC1)O[C@H]1C[C@H]3[C@@H]4CC[C@H]5C[C@@H](O)CC[C@]5(C)[C@H]4CC(=O)[C@]3(C)[C@H]1[C@@H]2C`, the cytotoxicity increase is reported as -2.28% [at 6.97 µM]. For `BrCCOc1ccccc1`, the Potency was “inactive”. In the case of `C=C(C)C(=O)OCCCC`, the Potency is reported as “inactive”. For `Cc1cc2c(cc1CC(=O)c1sccc1S(=O)(=O)Nc1onc(C)c1Cl)OCO2`, the Potency was “inactive”. For `OCCC(F)(F)C(F)(F)C(F)(F)C(F)(F)C(F)(F)C(F)(F)F`, the Potency was “inactive”. With `CC[N+](C)(CC)CC` the Potency was “inactive”. For `CCOC(=O)CC(C(C)=O)C(C)=O`, the Potency was “inactive”. With `NCC1CCC(C(=O)Oc2ccc(CCC(=O)O)cc2)CC1` (stereo not given) the Potency was “inactive”. In the case of `CCCc1ccc(O)c(OC)c1`, the Potency is reported as “inactive”. For `O=C1CCCc2c(O)cccc21`, the Potency was “inactive”. With `CC(O)CCCCn1c(=O)c2c(ncn2C)n(C)c1=O` (stereo not given) the Potency was “inactive”. For `CCOC(=O)CN1CCCC1=O`, the Potency was “inactive”. With `NNC(=O)CCCCC(=O)NN` the Potency was “inactive”.
